Measurements as given in PubChem BioAssay (NCI).
Compounds without any hit were thinned out: in the full panel of roughly 83,000, 20% have a hit.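 Interpretation: 100, growth as untreated; towards 0, rising growth inhibition; 0, no net growth; 0 to -100, cell death. Compounds scoring below 10 were considered active.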 Active and inactive are the calls of the source.

The compounds below were run on SW-620 colon (assay: NCI-60 one-dose screen, 48 h (100 = growth as untreated, 0 = no growth, -100 = all killed)). Details: 10 µM unless noted.
For `CCOC(=O)C1CCN(S(=O)(=O)/N=C2/NC(=O)NC2=C(Cl)Cl)CC1`, the growth was -63.9% (active).
`COc1ccc(-c2cc(-c3nnc(SCC(=O)Nc4ccc(/C(C)=N\O)cc4)o3)c3ccccc3n2)cc1` was tested, and the growth was 105% (inactive).
In the case of `COc1ccc(-c2cs/c(=N\N=C\c3ccc(O)cc3O)n2/N=C/c2ccc(O)cc2O)cc1`, the growth is reported as -51.3% (active).
`CCC1=C[C@H]2CN(CCc3c([nH]c4ccccc34)[C@@](C(=O)OC)(c3cc4c(cc3OC)N(C)[C@H]3[C@@](O)(C(=O)OC)[C@H](OC(C)=O)[C@]5(CC)[C@@H]6C[C@@H]6CN6CC[C@]43[C@@H]65)C2)C1` was tested, and the growth was 29.2% (inactive).
In the case of `COCCOCCOCc1n(Cc2ccc3ccccc3n2)c2ccccc2[n+]1Cc1ccc2ccccc2n1`, the growth is reported as 36.2% (inactive).
With `CCOC(=O)NCCc1nc2c([nH]1)c(=O)n(C)c(=O)n2C` the growth was 103% (inactive).
For `COc1ccc(-c2cn(-c3ccc(Cl)cc3)c(=S)[nH]2)cc1OC`, the growth was 114% (inactive).
For `O=C(Nc1nccs1)c1noc2ccccc12`, the growth was 98.8% (inactive).
With `CCOC(=O)c1c(C)nc2c(c1N)/C(=C/c1ccccn1)C(=O)N2Cc1ccccc1` the growth was 1.97% (active).
With `COc1ccc(Cl)c([N+](=O)[O-])c1` the growth was 103% (inactive).
In the case of `Cn1c2ccccc2c2c(OC(=O)c3ccccc3)c3c(nc21)-c1ccccc1C3`, the growth is reported as 105% (inactive).
For `O=[N+]([O-])c1ccc(Oc2ccc(-c3ccccc3)cc2)cc1`, the growth was 99% (inactive).
`CNC(=O)c1cc(Oc2ccc3c(c2)sc2nc(-c4ccc(NC(C)=O)cc4)cn23)ccn1` was tested, and the growth was 57.2% (inactive).
In the case of `COc1ccc2nc(-c3ccc(Cl)cc3)cc(-c3nnc(SCC(=O)Nc4ccc(/C(C)=N\O)cc4)o3)c2c1`, the growth is reported as 3.98% (active).
In the case of `C#Cc1ccccc1NC(=O)c1sc2nc3c(cc2c1N)CCCCCC3`, the growth is reported as 27.6% (inactive).
For `CN(C)CCCn1c2c(c3cc(-c4cccc(S(N)(=O)=O)c4)ccc3c1=O)C(=O)c1ccccc1-2`, the growth was 36.8% (inactive).
With `Clc1ccc2c(NCCCNC3CCCCC3)ccnc2c1` the growth was 111% (inactive).
In the case of `O=C(Nc1nc(-c2ccccc2Cl)cs1)c1cc(-c2ccc(Br)cc2)nc2ccccc12`, the growth is reported as 57% (inactive).
With `CC[C@H](Nc1ncnc2nc[nH]c12)c1nc2cccc(CC(=O)c3ccc(C(=O)NO)cc3)c2c(=O)n1-c1ccccc1` the growth was 96.3% (inactive).
For `CCSc1ccc(C2C(Br)C(=O)N2c2cc(OC)c(OC)c(OC)c2)cc1` (stereo unspecified), the growth was 23% (inactive).
With `C=CCn1c(SCC(=O)Nc2ccc(C(=O)/C=C/c3cc(OC)c(OC)c(OC)c3)cc2)nnc1-c1ccc(Cl)cc1` the growth was 11.8% (inactive).
In the case of `COC(=O)c1oc2c(C(=O)/C=C/c3ccc(OC)cc3)c(OCCCN3CCCCC3)ccc2c1C`, the growth is reported as -17.9% (active).
For `C#C[C@@]1(O)[C@@H](CO)O[C@@H](n2cc(Cl)c3c(N)ccnc32)[C@@H]1O`, the growth was 54.8% (inactive).
For `CN1CC=C(c2cc(NC(=O)Nc3ccc(Oc4ccnc(NC(=O)C5CC5)c4)c(F)c3)cc(C(F)(F)F)c2)CC1`, the growth was -0.0556% (active).
With `C=C(C)[C@@H]1CCC=C2CC[C@]3(C)[C@H](CC[C@@H]4[C@@]5(C)CCCNC(C)(C)[C@@H]5CC[C@]43C)[C@H]21` the growth was -50.2% (active).
`COc1ccc(C(=O)c2cc(OC)c(C)c(OC)c2)cc1OC(=O)CCl` was tested, and the growth was 24.1% (inactive).
With `COc1ccc(-c2[nH]c3ccccc3c2C=C(C#N)C#N)cc1` the growth was 20.5% (inactive).
With `CC(=O)c1cnc(-c2ccccc2)nc1CBr` the growth was 39.6% (inactive).
`COc1ccc(-c2[nH]c3ccc(OC)cc3c2C=C(C#N)C#N)cc1` was tested, and the growth was 26.5% (inactive).
With `NC(N)=NC(N)=Nc1cc2ccccc2c2ccccc12` the growth was 22.9% (inactive).
In the case of `CCCCCOC(=O)c1ccccc1O`, the growth is reported as 105% (inactive).
In the case of `COc1cc(C(=O)Nc2cc(OC)c3ccn(C)c3c2)cc2c1C[C@]1(C)CC[C@@H](O)C(C)(C)[C@H]1O2`, the growth is reported as 2.19% (active).
`CC(=O)c1ccc(NC(=O)CSc2nnc(-c3cc(-c4ccc(Cl)cc4)nc4ccccc34)o2)cc1` was tested, and the growth was 75.6% (inactive).
In the case of `CC(=O)c1cc2c(N)c(C(=O)Nc3ccccn3)sc2nc1C`, the growth is reported as 96.9% (inactive).
With `FC(F)(F)c1ccc2c(Nc3cccc(C4CC(c5ccccc5)=NN4c4ccc(Cl)cc4)c3)ccnc2c1` (stereo unspecified) the growth was -17.3% (active).
For `O=C1c2ccccc2C(=O)c2c1oc1c2c(=O)[nH]c2ccc(Cl)cc21`, the growth was -53% (active).
For `CN(C)CCCn1c2c(c3cc(-c4ccco4)ccc3c1=O)C(=O)c1ccccc1-2`, the growth was 30.2% (inactive).
In the case of `Nc1c(C(=O)Nc2ccccc2)sc2nc3c(cc12)CN(C(=O)OCc1ccccc1)CC3`, the growth is reported as 30.1% (inactive).

The compounds below were run on MCF7 breast in the same assay as above. Details: 10 µM unless noted.
With `CCOC(=O)C1CCN(S(=O)(=O)/N=C2/NC(=O)NC2=C(Cl)Cl)CC1` the growth was 16.4% (inactive).
In the case of `COc1ccc(-c2cc(-c3nnc(SCC(=O)Nc4ccc(/C(C)=N\O)cc4)o3)c3ccccc3n2)cc1`, the growth is reported as 96.1% (inactive).
With `COc1ccc(-c2cs/c(=N\N=C\c3ccc(O)cc3O)n2/N=C/c2ccc(O)cc2O)cc1` the growth was -11.5% (active).
For `CCC1=C[C@H]2CN(CCc3c([nH]c4ccccc34)[C@@](C(=O)OC)(c3cc4c(cc3OC)N(C)[C@H]3[C@@](O)(C(=O)OC)[C@H](OC(C)=O)[C@]5(CC)[C@@H]6C[C@@H]6CN6CC[C@]43[C@@H]65)C2)C1`, the growth was 7.76% (active).
With `COCCOCCOCc1n(Cc2ccc3ccccc3n2)c2ccccc2[n+]1Cc1ccc2ccccc2n1` the growth was 9.35% (active).
In the case of `CCOC(=O)NCCc1nc2c([nH]1)c(=O)n(C)c(=O)n2C`, the growth is reported as 95.4% (inactive).
`COc1ccc(-c2cn(-c3ccc(Cl)cc3)c(=S)[nH]2)cc1OC` was tested, and the growth was 72.2% (inactive).
With `O=C(Nc1nccs1)c1noc2ccccc12` the growth was 63.9% (inactive).
In the case of `CCOC(=O)c1c(C)nc2c(c1N)/C(=C/c1ccccn1)C(=O)N2Cc1ccccc1`, the growth is reported as 2.76% (active).
In the case of `COc1ccc(Cl)c([N+](=O)[O-])c1`, the growth is reported as 95.5% (inactive).
`Cn1c2ccccc2c2c(OC(=O)c3ccccc3)c3c(nc21)-c1ccccc1C3` was tested, and the growth was 72.7% (inactive).
In the case of `O=[N+]([O-])c1ccc(Oc2ccc(-c3ccccc3)cc2)cc1`, the growth is reported as 84.4% (inactive).
For `CNC(=O)c1cc(Oc2ccc3c(c2)sc2nc(-c4ccc(NC(C)=O)cc4)cn23)ccn1`, the growth was 55% (inactive).
With `COc1ccc2nc(-c3ccc(Cl)cc3)cc(-c3nnc(SCC(=O)Nc4ccc(/C(C)=N\O)cc4)o3)c2c1` the growth was 7.93% (active).
With `C#Cc1ccccc1NC(=O)c1sc2nc3c(cc2c1N)CCCCCC3` the growth was 58.4% (inactive).
In the case of `CN(C)CCCn1c2c(c3cc(-c4cccc(S(N)(=O)=O)c4)ccc3c1=O)C(=O)c1ccccc1-2`, the growth is reported as 27.7% (inactive).
With `Clc1ccc2c(NCCCNC3CCCCC3)ccnc2c1` the growth was 90.7% (inactive).
For `O=C(Nc1nc(-c2ccccc2Cl)cs1)c1cc(-c2ccc(Br)cc2)nc2ccccc12`, the growth was 29.4% (inactive).
With `CC[C@H](Nc1ncnc2nc[nH]c12)c1nc2cccc(CC(=O)c3ccc(C(=O)NO)cc3)c2c(=O)n1-c1ccccc1` the growth was 77.9% (inactive).
`CCSc1ccc(C2C(Br)C(=O)N2c2cc(OC)c(OC)c(OC)c2)cc1` (stereo unspecified) was tested, and the growth was 13.2% (inactive).
`C=CCn1c(SCC(=O)Nc2ccc(C(=O)/C=C/c3cc(OC)c(OC)c(OC)c3)cc2)nnc1-c1ccc(Cl)cc1` was tested, and the growth was -3.5% (active).
With `COC(=O)c1oc2c(C(=O)/C=C/c3ccc(OC)cc3)c(OCCCN3CCCCC3)ccc2c1C` the growth was 6.82% (active).
In the case of `C#C[C@@]1(O)[C@@H](CO)O[C@@H](n2cc(Cl)c3c(N)ccnc32)[C@@H]1O`, the growth is reported as 36.7% (inactive).
With `CN1CC=C(c2cc(NC(=O)Nc3ccc(Oc4ccnc(NC(=O)C5CC5)c4)c(F)c3)cc(C(F)(F)F)c2)CC1` the growth was -17.1% (active).
In the case of `C=C(C)[C@@H]1CCC=C2CC[C@]3(C)[C@H](CC[C@@H]4[C@@]5(C)CCCNC(C)(C)[C@@H]5CC[C@]43C)[C@H]21`, the growth is reported as 0.921% (active).
With `COc1ccc(C(=O)c2cc(OC)c(C)c(OC)c2)cc1OC(=O)CCl` the growth was 13.4% (inactive).
In the case of `COc1ccc(-c2[nH]c3ccccc3c2C=C(C#N)C#N)cc1`, the growth is reported as 11.4% (inactive).
With `CC(=O)c1cnc(-c2ccccc2)nc1CBr` the growth was 52.2% (inactive).
With `COc1ccc(-c2[nH]c3ccc(OC)cc3c2C=C(C#N)C#N)cc1` the growth was 17.1% (inactive).
For `NC(N)=NC(N)=Nc1cc2ccccc2c2ccccc12`, the growth was 2.2% (active).
In the case of `CCCCCOC(=O)c1ccccc1O`, the growth is reported as 87.6% (inactive).
With `COc1cc(C(=O)Nc2cc(OC)c3ccn(C)c3c2)cc2c1C[C@]1(C)CC[C@@H](O)C(C)(C)[C@H]1O2` the growth was 6.32% (active).
With `CC(=O)c1ccc(NC(=O)CSc2nnc(-c3cc(-c4ccc(Cl)cc4)nc4ccccc34)o2)cc1` the growth was 55.8% (inactive).
`CC(=O)c1cc2c(N)c(C(=O)Nc3ccccn3)sc2nc1C` was tested, and the growth was 73.2% (inactive).
With `FC(F)(F)c1ccc2c(Nc3cccc(C4CC(c5ccccc5)=NN4c4ccc(Cl)cc4)c3)ccnc2c1` (stereo unspecified) the growth was 11.5% (inactive).
In the case of `O=C1c2ccccc2C(=O)c2c1oc1c2c(=O)[nH]c2ccc(Cl)cc21`, the growth is reported as 0.704% (active).
In the case of `CN(C)CCCn1c2c(c3cc(-c4ccco4)ccc3c1=O)C(=O)c1ccccc1-2`, the growth is reported as -21.6% (active).
`Nc1c(C(=O)Nc2ccccc2)sc2nc3c(cc12)CN(C(=O)OCc1ccccc1)CC3` was tested, and the growth was 21.1% (inactive).
